The values below come from PubChem BioAssay (NCI).

The structures appear in SMILES notation. This is part of a sample that, as a whole, favours compounds with a hit. Of some 83,000 tested, about 20% had one in any assay.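 Single-concentration screen, 48 h exposure, 96-well plates. Endpoint: percent growth. Below 10 = active.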 Calls of active or inactive are those of the source.

The first test has as its system PC-3 prostate. As to the kind of experiment: NCI-60 one-dose screen, 48 h (100 = growth as untreated, 0 = no growth, -100 = all killed). To be noted: 10 µM unless noted.
Take `CCC(=O)Oc1c(C)cc(O)c2ccccc12`: the growth was 59% (inactive).
For `COCC(N)=O`, the growth is 94.6% (inactive).
Take `Cc1cc(C)cc(OCC(=O)O)c1`: the growth is 104% (inactive).
Turning to `CCOC(OCC)C(=O)c1ccccc1`, the growth was 85% (inactive).
Still for that read-out and setting: the figure for `Cc1ccnc(Nc2nc3ccccc3[nH]2)n1` is 101% (inactive).
Still for that read-out and setting: the figure for `O=C(NC(=S)N1CC=CCC1)c1ccccc1` is 98.5% (inactive); for `COc1cc(OC)c(NC(=O)C(Sc2nc(C)cc(C)c2C#N)c2ccccc2)cc1Cl` (stereo not drawn) it is 102% (inactive); for `O=S(=O)(O)c1cccc2cccnc12` it is 86.8% (inactive).
Regarding `CC(C)(CC(=O)O)CC(=O)O`, the growth was 101% (inactive).
Same read-out and setting: the figure for `CC(=O)N(C)N=Nc1ccc(C)cc1` is 97.7% (inactive); for `CC(=O)c1cccs1` it is 98.3% (inactive); for `CSCC[C@@H]1C(=O)N(C)[C@H](C(C)(C)C)N1C(=O)c1ccccc1` it is 104% (inactive).
Regarding `CC1=CC(=Nc2ccc(N(C)C)cc2)C=C(C)C1=O`, the growth is 69.9% (inactive).
Same read-out and setting: the same measure for `OC(CCN1CCCCC1)(c1ccccc1)c1ccccc1`: 96% (inactive); for `CCOC(=O)c1ccc(NC(=O)Nc2nccs2)cc1`: 22.8% (inactive); for `O=CNCCc1ccccc1`: 91.4% (inactive).

The test system of another test is SK-MEL-5 melanoma. The description is as above. Conditions: 10 µM unless noted.
For `CCCCCC(=O)OCCC1CCCCC1`, the growth is 100% (inactive).
In the case of `CC(C)OCC(CCl)OC(=O)Nc1ccccc1` (stereo not drawn), the growth was 101% (inactive).
Still for that read-out and setting: the same measure for `Oc1cccc(CNC2CCCCC2)c1`: 103% (inactive); for `C=CCC(OC(C)=O)c1ccc(OC)c(OC)c1` (stereo not drawn): 119% (inactive).
Regarding `COC1OC(CO)C(OC)C(O)C1O` (stereo not drawn), the growth was 103% (inactive).
On the same count and under the same terms, the figure for `O=S(Cc1ccccc1)/C(=C/NC(=S)Nc1ccccc1)c1ccccc1` (stereo not drawn) is 104% (inactive); for `Oc1ccc(N=Cc2ccc(OCc3ccccc3)cc2)cc1` it is 92.2% (inactive).
On to `CCCCCCCCCCCCCCCCCC(=O)NCCNC(=O)CCCCCCCCCCCCCCCCC`, for which the growth was 102% (inactive).
As to `O=C1C=C(c2ccccc2)C(O)(c2ccccc2)C1` (stereo not drawn), the growth was 106% (inactive).
Still for that read-out and setting: the same measure for `Nc1ncc([N+](=O)[O-])cn1`: 94.6% (inactive); for `CCN(C(C)=O)c1ccc([N+](=O)[O-])cc1`: 96.2% (inactive).
On to `C1C[S+]2CC[S+]1CC2`, for which the growth was 98.8% (inactive).
The same measure, in the same setting: the figure for `NC(=O)OCCO` is 95.4% (inactive); for `COC1CC(OC(=O)c2ccc([N+](=O)[O-])cc2)C(COC(=O)c2ccc([N+](=O)[O-])cc2)O1` (stereo not drawn) it is 95.7% (inactive); for `CC(=O)c1cc(O)ccc1O` it is 113% (inactive).
Still for that read-out and setting: the figure for `Cc1c(Cl)cccc1NC(=S)NC(=O)c1ccccc1` is 90.1% (inactive); for `Cc1cc(Cl)cc(Cc2cc(Cl)cc(C)c2O)c1O` it is 6.88% (active); for `CCCOCc1cn[nH]n1` it is 106% (inactive).
Still for that read-out and setting: the figure for `Cc1ccc(C(C)C)c(OCC(=O)O)c1` is 100% (inactive); for `OC(CBr)CCBr` (stereo not drawn) it is 101% (inactive); for `CC(CCC#N)(CCC#N)C(=O)c1ccccc1` it is 109% (inactive).
In the case of `CCC(=O)Oc1c(C)cc(O)c2ccccc12`, the growth is 82% (inactive).
On the same count and under the same terms, the figure for `COCC(N)=O` is 102% (inactive).
Same read-out and setting: the figure for `Cc1cc(C)cc(OCC(=O)O)c1` is 110% (inactive); for `CCOC(OCC)C(=O)c1ccccc1` it is 96.1% (inactive); for `Cc1ccnc(Nc2nc3ccccc3[nH]2)n1` it is 105% (inactive).
`O=C(NC(=S)N1CC=CCC1)c1ccccc1`: the growth is 104% (inactive).
Same read-out and setting: the same measure for `COc1cc(OC)c(NC(=O)C(Sc2nc(C)cc(C)c2C#N)c2ccccc2)cc1Cl` (stereo not drawn): 102% (inactive); for `O=S(=O)(O)c1cccc2cccnc12`: 107% (inactive); for `CC(C)(CC(=O)O)CC(=O)O`: 97.7% (inactive).
On the same count and under the same terms, the figure for `CC(=O)N(C)N=Nc1ccc(C)cc1` is 103% (inactive); for `CC(=O)c1cccs1` it is 110% (inactive).
On to `CSCC[C@@H]1C(=O)N(C)[C@H](C(C)(C)C)N1C(=O)c1ccccc1`, for which the growth is 106% (inactive).
Take `CC1=CC(=Nc2ccc(N(C)C)cc2)C=C(C)C1=O`: the growth is 74% (inactive).
Turning to `OC(CCN1CCCCC1)(c1ccccc1)c1ccccc1`, the growth was 97.4% (inactive).
Same read-out and setting: the figure for `CCOC(=O)c1ccc(NC(=O)Nc2nccs2)cc1` is -67.3% (active); for `O=CNCCc1ccccc1` it is 107% (inactive).
